Results from PubChem BioAssay AID686978 (National Center for Advancing Translational Sciences (NCATS), 2013).
Screen size: about 420,000 compounds; about 64,000 (15%) were called active. About 27% were inconclusive and are not listed. Calls follow the shape of the dose curve; as a rule, active = well fitted inhibition curve with a large enough effect; inconclusive = small, poorly fitted or top-dose-only effect; inactive = flat fitted curve, though single readings scatter. These entries were drawn from the full list. Entries that show only a call come without a potency.
Potency is read from the fitted curve at half-maximal effect.

Test: qHTS for Inhibitors of human tyrosyl-DNA phosphodiesterase 1 (TDP1): qHTS in cells in absence of CPT; also: nearly all actives have a fitted effect of over 55% in size
Details: DT40 Tdp1-/- hTDP1 cells, no CPT, ATP luminescence, 48 h; activity change, negative = growth inhibition: at 46.2 µM (top of the series)
Outline: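 Camptothecin absent (DMSO only). Human TDP1-complemented DT40 knockout cells, 400 cells/well, 37 °C for minimum 48 hr; ATP measured via CellTiter-Glo, 30 min dark incubation, luminescence.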
For `CCOC(=O)c1cnc(SCC(=O)Nc2ccccc2C(=O)OC)nc1N`, the Potency was 23.1 µM (active). For `O=C(O)c1ccc2c(c1)C(=O)N(NC(=O)c1ccc(O)cc1)C2=O`, the Potency was “inactive”. In the case of `COc1cccc(NC(=O)Cn2c3ccccc3c3nc4n(c(=O)c32)CCS4)c1`, the Potency is reported as “inactive”. In the case of `CCCCn1c(N)c(N(CCC(C)C)C(=O)COC(=O)c2cccnc2OCC)c(=O)[nH]c1=O`, the Potency is reported as “inactive”. In the case of `CC1Cc2cc(/C(O)=C3\C(=O)C(=O)N(Cc4cccnc4)C3c3ccccc3F)ccc2O1` (configuration not stated), the Potency is reported as “inactive”. With `O=C(CN(C(=O)c1csnn1)c1cccc(Cl)c1)NC1CCCC1` the Potency was “inactive”. With `Cc1ccc(NC(=O)[C@H](Cc2ccccc2)NC(=O)CC[C@H]2O[C@@H](n3ccc(=O)[nH]c3=O)[C@H](O)[C@@H]2O)cc1C` the Potency was “inactive”. With `COC(=O)c1ccc(NC(=O)c2cccc3c2C(=O)N(C2CCCCC2)C3)cc1` the Potency was “inactive”. In the case of `O=C(CN1CCN(c2cccc(Cl)c2)CC1)Nc1ccc(S(=O)(=O)N2CCOCC2)cc1`, the Potency is reported as 8.2 µM (active). For `CCOc1ccccc1N(C)C(=O)c1cc2c(s1)-c1ccccc1OC2`, the Potency was 16.4 µM (active). In the case of `C(=N/Nc1cc(N2CCOCC2)nc(N2CCOCC2)n1)/c1ccccc1`, the Potency is reported as 20.6 µM (active). For `COc1cc(NC(=O)c2cccnc2SC)cc(OC)c1`, the Potency was “inactive”. For `O=C(O)c1cc(S(=O)(=O)N(Cc2ccccc2)c2cccc(C(F)(F)F)c2)ccc1Cl`, the Potency was “inactive”. For `Nc1ncnc2c1ncn2[C@@H]1O[C@H](C(=O)N2CCSC2)[C@@H](O)[C@H]1O`, the Potency was “inactive”. With `CC1CN(Cc2ccccc2)C(=S)NC1=O` (configuration not stated) the Potency was “inactive”. For `CC1CCN(S(=O)(=O)c2nnc(NC(=O)COc3ccccc3F)s2)CC1`, the Potency was “inactive”. In the case of `O=C(Nc1cc(S(=O)(=O)Nc2ccc(Cl)cc2)ccc1O)c1ccc(F)cc1F`, the Potency is reported as 13 µM (active). In the case of `Cc1ccc(S(=O)(=O)N2CCN(CC(=O)N/N=C/c3ccc(Br)s3)CC2)cc1`, the Potency is reported as 14.6 µM (active). In the case of `COc1cc(NC(=O)C2CCN(c3cnccn3)CC2)cc(OC)c1`, the Potency is reported as “inactive”. With `Cc1ccc(NC(=O)C(C)Sc2nnc(C3CC3)n2C2CC2)cc1S(=O)(=O)N1CCOCC1` (configuration not stated) the Potency was “inactive”. For `O=C(ON=C1CCN(S(=O)(=O)c2ccccc2)CC1)c1ccc(Cl)cc1`, the Potency was “inactive”. With `CC(C)c1ccc(NC(=O)Cn2ncc3ccccc32)cc1` the Potency was “inactive”. In the case of `COCCOC(=O)C1=C(C)NC(=O)NC1c1cc2c(cc1Br)OCO2` (configuration not stated), the Potency is reported as “inactive”. With `CC(=O)C1=C(O)C(=O)N(c2ccc(Br)cc2)C1c1ccc([N+](=O)[O-])cc1` (configuration not stated) the Potency was “inactive”. For `COc1ccc(NS(=O)(=O)c2ccc(NC(=O)C(C)(C(F)(F)F)C(F)(F)F)cc2)nn1`, the Potency was “inactive”. With `CCn1c(C(C)C)n[nH]c1=S` the Potency was “inactive”. In the case of `CSCCC(NC(=O)c1cc([N+](=O)[O-])cc([N+](=O)[O-])c1)c1nc2ccccc2[nH]1` (configuration not stated), the Potency is reported as 16.4 µM (active). With `CCC(=O)N1CCC(C(N)=O)(N2CCCCC2)CC1` the Potency was “inactive”. For `CCCN(CCC)c1c([N+](=O)[O-])c(=O)oc2ccccc12`, the Potency was “inactive”. For `Cc1cc(NC(=O)C(C)N2C(=O)c3ccccc3S2(=O)=O)no1` (configuration not stated), the Potency was “inactive”. For `N/C(Cc1ccc([N+](=O)[O-])cc1)=N\OC(=O)COc1ccc2ccccc2c1`, the Potency was “inactive”. In the case of `c1ccc2cc(C3=NCCN3)ccc2c1`, the Potency is reported as “inactive”. For `COc1ccc(Nc2nc(-c3ccccc3)cs2)cc1`, the Potency was “inactive”. For `CN1CC(O)c2cc(N=NC(N)=O)c(O)cc21` (configuration not stated), the Potency was “inactive”. In the case of `Cc1ccc2c(=O)c(C(=O)c3cccc(Cl)c3)cn(CC(=O)NCc3ccccc3)c2n1`, the Potency is reported as “inactive”. In the case of `CCN1C[C@@H]2[C@@H]3C(=O)N(Cc4ccccc4)C(=O)[C@@H]3[C@](Cc3ccccc3)(C(=O)OC)N2C1=NC1CCCCC1`, the Potency is reported as 16.4 µM (active). For `CCCCC1N2CC3([N+](=O)[O-])CN1CC([N+](=O)[O-])(C2)C3(C)C` (configuration not stated), the Potency was “inactive”. In the case of `COc1ccc(-c2noc(CSc3ccc(C)cc3)n2)cc1`, the Potency is reported as “inactive”. For `COc1cc(NC(=O)CCn2nc(C)cc2C)cc(OC)c1OC`, the Potency was “inactive”. In the case of `Cc1cccc(N2O[C@H]3C=CC2CCCC3)n1`, the Potency is reported as “inactive”. With `Cn1c(=O)c2c(nc(NCCc3ccccc3)n2Cc2ccccc2)n(C)c1=O` the Potency was 4.11 µM (active). With `CCCCc1nn2c(=O)cc(COC(=O)c3ccccc3NC(=O)C(C)(C)C)nc2s1` the Potency was “inactive”. With `COc1cc(OC)cc(-c2nnc(SCC(=O)Nc3ccc(C(=O)O)cc3)s2)c1` the Potency was “inactive”. In the case of `CC(C)CNC(=S)NNC(=O)c1nn(C)cc1Cl`, the Potency is reported as “inactive”. For `O=c1onc(-c2c(F)cccc2F)n1-c1ccccc1Cl`, the Potency was “inactive”. With `CN(C)c1ccc(/C=N/N(Cc2ccccc2)c2ccccc2)cc1` the Potency was “inactive”. With `Cc1nnc(SCc2cc(=O)[nH]c(N3CCN(Cc4ccccc4)CC3)n2)s1` the Potency was “inactive”. For `CSc1ncc(C(=O)NCCCc2ccccc2)c(C)n1`, the Potency was “inactive”. In the case of `CNC(=O)NCCN1CCCC1=O`, the Potency is reported as “inactive”. For `Cc1cccc(OCC(=O)Nc2ccc(C(=O)O)cc2NC(=O)COc2cccc(C)c2)c1`, the Potency was “inactive”. In the case of `O=C(NC1CCc2ccccc21)C12CN(Cc3ccccc3)CC1C(c1cccc([N+](=O)[O-])c1)=NO2` (configuration not stated), the Potency is reported as “inactive”. In the case of `Cc1cc(C)c(-c2csc(NC(=O)CCCc3nc4ccccc4c(=O)[nH]3)n2)c(C)c1`, the Potency is reported as 8.2 µM (active). With `O=C1c2ccccc2C(=O)C1c1ccccc1` the Potency was “inactive”. With `COc1ccc(CCNC(=O)c2ccc3c(c2)sc2nc(-c4ccc(C)cc4)cn23)cc1OC` the Potency was 5.17 µM (active). For `O=C(c1cn(-c2ccccc2)nc1-c1cccnc1)N1CCCCC1`, the Potency was “inactive”. For `CCC(c1nnnn1Cc1ccco1)N(Cc1cc2cc(OC)ccc2[nH]c1=O)C1CCCCC1` (configuration not stated), the Potency was 23.1 µM (active). In the case of `O=C(CC1CCCCC1)NCc1ccc(F)cc1`, the Potency is reported as “inactive”. For `O=C(OC1CC2CC1[C@H]1CCCCN1C2=O)N1CCOCC1` (some centres not stated), the Potency was “inactive”. For `NS(=O)(=O)c1ccc(CCNC(=S)Nc2ccc(S(N)(=O)=O)cc2)cc1`, the Potency was “inactive”. With `COc1ccc(N2C(=O)CNC2=S)cc1` the Potency was “inactive”. In the case of `C[C@@H]1O[C@@H](OC[C@H]2O[C@@H](Oc3c(-c4ccc(O)cc4)oc4cc(O)cc(O)c4c3=O)[C@H](O)[C@@H](O)[C@@H]2O)[C@H](O)[C@H](O)[C@H]1O`, the Potency is reported as “inactive”. With `Cc1ccccc1Nc1nnc(SCC(=O)c2cc3ccccc3o2)s1` the Potency was “inactive”.
